# Assay results from PubChem BioAssay (NCATS).
# Results filed as inconclusive are left out. Where a call stands in place of a potency, no number is given. A number with no mark means an inactive call. The source made the active and inactive calls. The call rests on the fitted dose curve; in most records, active means well fitted curve in the direction sought with a large enough effect; inconclusive means small, poorly fitted or top-dose-only effect, or another doubt; inactive means no such curve, though single readings can be large; an effect the other way counts as inactive or inconclusive.
# Tests used:
# [1] = molecular target: ATP-dependent 6-phosphofructokinase (Trypanosoma brucei brucei) (UniProt O15648); assay: qHTS Assay to Find Inhibitors of T. brucei phosphofructokinase: hit validation (AID 492961);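 further: luminescence reports ADP formed as PFK phosphorylates fructose-6-phosphate with ATP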
# Sequence of ATP-dependent 6-phosphofructokinase (Trypanosoma brucei brucei) (O15648 whole entry, looked up): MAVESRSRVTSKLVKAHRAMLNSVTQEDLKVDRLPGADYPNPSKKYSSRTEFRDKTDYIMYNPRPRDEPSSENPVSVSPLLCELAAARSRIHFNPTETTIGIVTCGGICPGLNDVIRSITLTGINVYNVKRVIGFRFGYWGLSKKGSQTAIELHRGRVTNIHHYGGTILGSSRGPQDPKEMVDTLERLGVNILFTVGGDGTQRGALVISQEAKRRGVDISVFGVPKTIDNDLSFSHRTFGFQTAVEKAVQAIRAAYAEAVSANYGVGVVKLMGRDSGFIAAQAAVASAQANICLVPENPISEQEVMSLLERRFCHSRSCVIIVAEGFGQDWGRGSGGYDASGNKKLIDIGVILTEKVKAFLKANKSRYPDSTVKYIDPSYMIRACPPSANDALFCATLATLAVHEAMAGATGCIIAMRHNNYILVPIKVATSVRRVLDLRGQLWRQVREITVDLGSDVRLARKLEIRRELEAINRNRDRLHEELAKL
# Summary of the method: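 In this biochemical qHTS validation, titrated compounds were tested against 1.25 nM PFK with 0.1 mM ATP and 0.5 mM F6P. Percent activity came from controls lacking or containing enzyme.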
# [2] = molecular target: Ubiquitin carboxyl-terminal hydrolase 1 (Homo sapiens) (UniProt O94782); assay: Inhibitors of USP1/UAF1: Pilot qHTS (AID 504865); further: nearly all actives have a fitted effect of over 35% in size; further: potency means the concentration at half of the fitted maximal effect
# Sequence of Ubiquitin carboxyl-terminal hydrolase 1 (Homo sapiens) (O94782 whole entry, looked up): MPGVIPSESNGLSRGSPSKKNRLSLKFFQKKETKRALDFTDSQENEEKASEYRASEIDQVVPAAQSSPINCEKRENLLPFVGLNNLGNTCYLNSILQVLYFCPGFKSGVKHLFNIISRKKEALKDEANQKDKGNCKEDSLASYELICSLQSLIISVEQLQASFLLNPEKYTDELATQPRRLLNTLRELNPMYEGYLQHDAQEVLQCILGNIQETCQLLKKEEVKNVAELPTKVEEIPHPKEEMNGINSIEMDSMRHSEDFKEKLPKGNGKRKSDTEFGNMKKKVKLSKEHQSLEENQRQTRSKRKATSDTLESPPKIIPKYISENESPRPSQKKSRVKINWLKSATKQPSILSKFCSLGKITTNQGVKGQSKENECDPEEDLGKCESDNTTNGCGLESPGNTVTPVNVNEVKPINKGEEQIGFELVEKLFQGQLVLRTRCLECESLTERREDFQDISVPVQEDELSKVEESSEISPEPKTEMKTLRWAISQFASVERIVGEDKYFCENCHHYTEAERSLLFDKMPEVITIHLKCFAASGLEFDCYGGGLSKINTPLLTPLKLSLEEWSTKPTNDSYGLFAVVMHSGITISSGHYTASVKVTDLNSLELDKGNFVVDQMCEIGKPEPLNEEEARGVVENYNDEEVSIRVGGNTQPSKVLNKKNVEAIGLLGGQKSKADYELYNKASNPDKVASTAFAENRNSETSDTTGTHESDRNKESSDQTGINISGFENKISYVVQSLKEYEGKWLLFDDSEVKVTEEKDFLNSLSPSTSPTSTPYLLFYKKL
# Summary of the method: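 Deubiquitinase activity followed as kinetic rhodamine fluorescence release from 150 nM Ub-Rho. 1 nM USP1/UAF1 with compound, after 15 min room-temperature preincubation, in HEPES pH 7.8 buffer containing TCEP, EDTA, BSA and Tween-20.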
# [3] = molecular target: Luciferin 4-monooxygenase (Photinus pyralis) (UniProt P08659); assay: Biochemical firefly luciferase enzyme assay for NPC (AID 624030);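 further: purified P. pyralis luciferase at 10 nM with luciferin and ATP substrate; nearly all actives have a fitted effect of over 70% in size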
# Sequence of Luciferin 4-monooxygenase (Photinus pyralis) (P08659 whole entry, looked up): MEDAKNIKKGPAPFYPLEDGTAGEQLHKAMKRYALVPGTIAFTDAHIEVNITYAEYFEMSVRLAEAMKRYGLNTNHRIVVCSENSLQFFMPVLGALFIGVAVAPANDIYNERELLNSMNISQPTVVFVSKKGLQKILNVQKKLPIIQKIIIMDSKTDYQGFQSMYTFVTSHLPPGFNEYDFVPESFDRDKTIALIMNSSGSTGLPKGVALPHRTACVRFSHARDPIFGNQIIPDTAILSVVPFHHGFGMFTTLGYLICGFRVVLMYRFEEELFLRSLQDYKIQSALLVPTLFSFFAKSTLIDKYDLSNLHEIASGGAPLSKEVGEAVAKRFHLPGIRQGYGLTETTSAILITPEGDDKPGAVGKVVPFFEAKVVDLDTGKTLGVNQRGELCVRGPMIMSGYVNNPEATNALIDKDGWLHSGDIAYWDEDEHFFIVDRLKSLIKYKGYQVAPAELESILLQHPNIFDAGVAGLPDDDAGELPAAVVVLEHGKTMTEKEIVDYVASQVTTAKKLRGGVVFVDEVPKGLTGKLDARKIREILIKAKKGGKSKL
# Summary of the method: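 Direct inhibition of firefly luciferase enzyme (10 nM final, 50 mM Tris Acetate) assessed by luminescence within 5 minutes. Percent activity scaled between DMSO and PTC124 positive control, with concentration-effect curves classified by fit quality and response.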
# [4] = qHTS profiling for inhibitors of Plasmodium falciparum proliferation (AID 504749); further: nearly all actives have a fitted effect of over 60% in size; further: potency means the concentration at half of the fitted maximal effect; settings: P. falciparum in erythrocytes, SYBR Green DNA, 72 h, at 28.7 µM (top of the series)
# Summary of the method: (§1)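 In a 72 h erythrocytic culture (37 C, humidified, 5% CO2) at 2.5% hematocrit and 0.3% starting parasitemia, compounds were tested; SYBR Green I in detergent lysis buffer stained parasite DNA overnight.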
# ATS189 = assay: as above; settings: P. falciparum in erythrocytes, SYBR Green DNA, 72 h; series mostly up to 28.7 µM
# Summary of the method: as §1
# C2A = assay: as above; settings: P. falciparum in erythrocytes, SYBR Green DNA, 72 h; series mostly up to 28.7 µM
# Summary of the method: as §1
# CP191 = assay: as above; settings: P. falciparum in erythrocytes, SYBR Green DNA, 72 h; series mostly up to 28.7 µM
# Summary of the method: as §1
# CP192 = assay: as above; settings: P. falciparum in erythrocytes, SYBR Green DNA, 72 h; series mostly up to 28.7 µM
# Summary of the method: as §1
# CP201 = assay: as above; settings: P. falciparum in erythrocytes, SYBR Green DNA, 72 h; series mostly up to 28.7 µM
# Summary of the method: as §1
# CP215 = assay: as above; settings: P. falciparum in erythrocytes, SYBR Green DNA, 72 h; series mostly up to 28.7 µM
# Summary of the method: as §1
# CP237 = assay: as above; settings: P. falciparum in erythrocytes, SYBR Green DNA, 72 h; series mostly up to 28.7 µM
# Summary of the method: as §1
# CP238 = assay: as above; settings: P. falciparum in erythrocytes, SYBR Green DNA, 72 h; series mostly up to 28.7 µM
# Summary of the method: as §1
# CP268 = assay: as above; settings: P. falciparum in erythrocytes, SYBR Green DNA, 72 h; series mostly up to 28.7 µM
# Summary of the method: as §1
# CP269 = assay: as above; settings: P. falciparum in erythrocytes, SYBR Green DNA, 72 h; series mostly up to 28.7 µM
# Summary of the method: as §1
# CP286 = assay: as above; settings: P. falciparum in erythrocytes, SYBR Green DNA, 72 h; series mostly up to 28.7 µM
# Summary of the method: as §1
# CP325 = assay: as above; settings: P. falciparum in erythrocytes, SYBR Green DNA, 72 h; series mostly up to 28.7 µM
# Summary of the method: as §1
# CP329 = assay: as above; settings: P. falciparum in erythrocytes, SYBR Green DNA, 72 h; series mostly up to 28.7 µM
# Summary of the method: as §1
# FAB9 = assay: as above; settings: P. falciparum in erythrocytes, SYBR Green DNA, 72 h; series mostly up to 28.7 µM
# Summary of the method: as §1
# JCK = assay: as above; settings: P. falciparum in erythrocytes, SYBR Green DNA, 72 h; series mostly up to 28.7 µM
# Summary of the method: as §1
# PC49 = assay: as above; settings: P. falciparum in erythrocytes, SYBR Green DNA, 72 h; series mostly up to 28.7 µM
# Summary of the method: as §1
smiles,measurement,setting,value
CC1OC(O[C@H]2C[C@@H](O)[C@]3(CO)[C@@H]4C(CC[C@]3(O)C2)[C@@]2(O)CC[C@H](C3=CC(=O)OC3)[C@@]2(C)C[C@H]4O)C(O)C(O)C1O (stereo not given in full),outcome,[1],inactive
same,Potency,[2],inactive
same,Potency,[3],inactive
same,"activity, negative = inhibition",[4]; parasite line A,-8.52%
same,"activity, negative = inhibition",[4]; parasite line B,-0.0666%
same,Potency,ATS189,inactive
same,Potency,C2A,inactive
same,Potency,CP191,inactive
same,Potency,CP192,inactive
same,Potency,CP201,inactive
same,Potency,CP215,inactive
same,Potency,CP237,inactive
same,Potency,CP238,inactive
same,Potency,CP268,inactive
same,Potency,CP269,inactive
same,Potency,CP286,inactive
same,Potency,CP325,inactive
same,Potency,CP329,inactive
same,Potency,FAB9,inactive
same,Potency,JCK,inactive
same,Potency,PC49,inactive
CNCC(=O)NC(CCCN=C(N)N)C(=O)NC(C(=O)NC(Cc1ccc(O)cc1)C(=O)NC(C(=O)NC(Cc1cnc[nH]1)C(=O)N1CCCC1C(=O)NC(C)C(=O)O)C(C)C)C(C)C (stereo not given),outcome,[1],inactive
OC[C@@H](O)[C@H]1O[C@@H]2OC(C(Cl)(Cl)Cl)O[C@H]2[C@H]1O (stereo not given in full),outcome,[1],inactive
same,Potency,[2],inactive
same,Potency,[3],inactive
same,"activity, negative = inhibition",[4]; parasite line A,8.29%
same,"activity, negative = inhibition",[4]; parasite line B,19.1%
same,Potency,ATS189,inactive
same,Potency,C2A,inactive
same,Potency,CP191,inactive
same,Potency,CP192,inactive
same,Potency,CP201,inactive
same,Potency,CP215,inactive
same,Potency,CP237,inactive
same,Potency,CP238,inactive
same,Potency,CP268,inactive
same,Potency,CP269,inactive
same,Potency,CP286,inactive
same,Potency,CP325,inactive
same,Potency,CP329,inactive
same,Potency,FAB9,inactive
same,Potency,JCK,inactive
same,Potency,PC49,inactive
NC(Cc1ccc(Oc2cc(I)c(O)c(I)c2)c(I)c1)C(=O)O (stereo not given),Potency,[2],79.4 µM (active)
same,"activity, negative = inhibition",[4]; parasite line A,8.09%
same,"activity, negative = inhibition",[4]; parasite line B,-0.518%
same,Potency,ATS189,inactive
same,Potency,C2A,inactive
same,Potency,CP191,inactive
same,Potency,CP192,inactive
same,Potency,CP201,inactive
same,Potency,CP215,inactive
same,Potency,CP237,inactive
same,Potency,CP238,inactive
same,Potency,CP268,inactive
same,Potency,CP269,inactive
same,Potency,CP286,inactive
same,Potency,CP325,inactive
same,Potency,CP329,inactive
same,Potency,FAB9,inactive
same,Potency,JCK,inactive
same,Potency,PC49,inactive
C#CC1(O)C=CC2C3CCC4=CC(=O)CCC4C3CCC21CC (stereo not given),outcome,[1],inactive
same,Potency,[2],inactive
same,Potency,[3],inactive
same,Potency,ATS189,inactive
same,Potency,C2A,inactive
same,Potency,CP191,5.01 µM (active)
same,Potency,CP215,9.53 µM (active)
same,Potency,CP237,3.55 µM (active)
same,Potency,CP238,inactive
same,Potency,CP268,7.57 µM (active)
same,Potency,CP325,12 µM (active)
same,Potency,JCK,inactive
C[C@]12CCC3C(CCC4=C(Cl)C(=O)CC[C@@]43C)C1CCC2O (stereo not given in full),outcome,[1],inactive
same,Potency,[2],inactive
same,Potency,[3],inactive
same,"activity, negative = inhibition",[4]; parasite line A,-5.63%
same,"activity, negative = inhibition",[4]; parasite line B,-11.9%
same,Potency,ATS189,inactive
same,Potency,C2A,inactive
same,Potency,CP191,inactive
same,Potency,CP192,inactive
same,Potency,CP201,inactive
same,Potency,CP215,inactive
same,Potency,CP237,inactive
same,Potency,CP238,inactive
same,Potency,CP268,inactive
same,Potency,CP269,inactive
same,Potency,CP286,inactive
same,Potency,CP325,inactive
same,Potency,CP329,inactive
same,Potency,FAB9,inactive
same,Potency,JCK,inactive
same,Potency,PC49,inactive
CCC(=O)OC1(c2ccccc2)CCN(C)CC1C (stereo not given),Potency,[2],inactive
same,Potency,[3],inactive
same,"activity, negative = inhibition",[4]; parasite line A,-1.38%
same,"activity, negative = inhibition",[4]; parasite line B,2.19%
same,Potency,C2A,inactive
same,Potency,CP191,inactive
same,Potency,CP192,inactive
same,Potency,CP201,inactive
same,Potency,CP215,inactive
same,Potency,CP237,3.98 µM (active)
same,Potency,CP268,inactive
same,Potency,CP269,inactive
same,Potency,CP286,12.6 µM (active)
same,Potency,FAB9,inactive
same,Potency,JCK,inactive
C[C@]12CC[C@H]3[C@@H](CC[C@@]45O[C@@H]4C(=O)C(C#N)C[C@]35C)[C@@H]1CC[C@@H]2O (stereo not given in full),outcome,[1],inactive
same,Potency,[2],inactive
same,Potency,[3],inactive
same,Potency,CP192,inactive
same,Potency,CP201,inactive
same,Potency,CP215,inactive
same,Potency,CP237,inactive
same,Potency,CP238,inactive
same,Potency,CP268,inactive
same,Potency,CP269,inactive
same,Potency,CP286,inactive
same,Potency,CP325,inactive
same,Potency,CP329,inactive
same,Potency,FAB9,inactive
same,Potency,JCK,inactive
same,Potency,PC49,inactive
O=C1CC2OCC=C3CN4CCC56c7ccccc7N1C5[C@H]2[C@H]3C[C@H]46 (stereo not given in full) (tested in a mixture with another compound),outcome,[1],inactive
same,Potency,[2],inactive
same,Potency,ATS189,inactive
same,Potency,C2A,inactive
same,Potency,CP191,inactive
same,Potency,CP192,inactive
same,Potency,CP201,inactive
same,Potency,CP237,inactive
same,Potency,CP238,inactive
same,Potency,CP268,inactive
same,Potency,CP269,inactive
same,Potency,CP325,inactive
same,Potency,CP329,inactive
same,Potency,JCK,inactive
CCCC(C)C1(CC)C(=O)NC(=S)NC1=O (stereo not given),outcome,[1],inactive
same,Potency,[3],inactive
same,"activity, negative = inhibition",[4]; parasite line A,0.271%
same,"activity, negative = inhibition",[4]; parasite line B,18%
same,Potency,ATS189,inactive
same,Potency,C2A,inactive
same,Potency,CP191,inactive
same,Potency,CP201,inactive
same,Potency,CP215,inactive
same,Potency,CP237,inactive
same,Potency,CP238,inactive
same,Potency,CP268,inactive
same,Potency,CP269,inactive
same,Potency,CP286,inactive
same,Potency,CP325,inactive
same,Potency,CP329,inactive
same,Potency,FAB9,inactive
same,Potency,JCK,inactive
same,Potency,PC49,inactive
CC12CCC3C4CCC(=O)C(O)=C4CCC3C1CCC2OC(=O)CCC1CCCC1 (stereo not given),outcome,[1],inactive
same,Potency,[2],inactive
same,Potency,[3],inactive
same,"activity, negative = inhibition",[4]; parasite line A,-6.44%
same,"activity, negative = inhibition",[4]; parasite line B,-4.5%
same,Potency,ATS189,inactive
same,Potency,C2A,inactive
same,Potency,CP191,inactive
same,Potency,CP192,inactive
same,Potency,CP201,inactive
same,Potency,CP215,inactive
same,Potency,CP237,inactive
same,Potency,CP238,inactive
same,Potency,CP268,inactive
same,Potency,CP269,inactive
same,Potency,CP286,inactive
same,Potency,CP325,inactive
same,Potency,CP329,inactive
same,Potency,FAB9,inactive
same,Potency,JCK,inactive
same,Potency,PC49,inactive
COC(=O)C1C(OC(=O)c2ccccc2)CC2CCC1N2C (stereo not given),Potency,[2],inactive
same,Potency,[3],inactive
same,"activity, negative = inhibition",[4]; parasite line A,9.75%
same,"activity, negative = inhibition",[4]; parasite line B,-3.4%
same,Potency,ATS189,inactive
same,Potency,C2A,inactive
same,Potency,CP191,inactive
same,Potency,CP192,inactive
same,Potency,CP201,inactive
same,Potency,CP215,inactive
same,Potency,CP237,inactive
same,Potency,CP238,inactive
same,Potency,CP268,inactive
same,Potency,CP269,inactive
same,Potency,CP286,inactive
same,Potency,CP325,inactive
same,Potency,CP329,inactive
same,Potency,FAB9,inactive
same,Potency,JCK,inactive
same,Potency,PC49,inactive
C=C1CC2C(CC[C@]3(C)C(=O)CCC23)[C@]2(C)C=CC(=O)C=C12 (stereo not given in full),outcome,[1],inactive
same,Potency,[2],inactive
same,Potency,[3],inactive
same,"activity, negative = inhibition",[4]; parasite line B,0.0393%
same,Potency,ATS189,inactive
same,Potency,C2A,inactive
same,Potency,CP191,inactive
same,Potency,CP192,inactive
same,Potency,CP201,inactive
same,Potency,CP215,inactive
same,Potency,CP237,inactive
same,Potency,CP238,inactive
same,Potency,CP268,inactive
same,Potency,CP269,inactive
same,Potency,CP286,inactive
same,Potency,CP325,inactive
same,Potency,CP329,inactive
same,Potency,FAB9,inactive
same,Potency,JCK,inactive
same,Potency,PC49,inactive
